From PubChem
Compounds with a hit are over-represented: about 11% of the library has one in this group of screens.
Vaccinia Venus – vaccinia inhibition (Venus reporter) | 0.46% of 330,000 active | Potency, µM (series often up to 36.5 µM), usual class: inhibitors | AID 720580 | Vaccinia virus Venus reporter expression, fluorescence; calls by dose curve; tested in A549 cells; further: nearly all actives have a fitted effect of over 30% in size
Pf growth 96h – P. falciparum growth inhibition at 96 hour, primary screen for plastid delayed-death inhibitors; P. falciparum luciferase reporter growth, 96 h; Potency, µM (highest dose often 28.7 µM), hits mostly inhibitors; 6.9% of 320,000 active
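Two parasite generations (96 h, 37 C, 5% CO2) of compound exposure in infected erythrocytes (0.05% parasitemia, 2% hematocrit). Luciferase-reporter P. falciparum; decreased luminescence indicates inhibited growth, aimed at apicoplast-acting delayed death.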
HCV inhibitor – inhibitors of hepatitis C virus infection; 3.4% of 340,000 active; Potency, µM (titrated, usually from 41.8 µM), most hits filed as inhibitors; AID 651820; Huh7.5.1 HCVcc-Cre infection, luciferase reporter, 44 h
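Seed cells (1,000/well) for 4 h; treat with compound and infect with HCVcc-Cre, moi about 0.5. Incubate 44 h, then detect luciferase activity.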
Pf growth 48h – P. falciparum growth inhibition at 48 hours (one generation) | AID 504832 | 5.9% of 310,000 active | Potency, µM (titrated, usually from 28.7 µM), most hits filed as inhibitors | P. falciparum luciferase growth in erythrocytes, 48 h
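First compound was added to culture medium, then infected red cells at 0.1% parasitemia and 2% hematocrit (final). After incubation at 37 C under 5% CO2, luciferase detection reagent was dispensed and light output recorded.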
Vaccinia mCherry – inhibitors of vaccinia virus infection (mCherry reporter signal); Vaccinia virus mCherry reporter infection, fluorescence; Potency, µM (highest dose often 36.5 µM), most hits filed as inhibitors; 0.63% of 310,000 active; calls by dose curve; tested in A549 cells; further: nearly all actives have a fitted effect of over 35% in size
NS1 function inh – blocks influenza NS1 protein function. Potency, µM (highest dose often 46.1 µM). 0.4% of 270,000 active; calls by dose curve; further: actives are rising curves; nearly all actives have a fitted effect of over 50% in size
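Compounds were scored for reversing the slow growth caused by influenza A NS1 in S. cerevisiae, measured by optical density at 600 nm. Assay medium contained 2% galactose at pH 6.0; NS1-free yeast of the same strain were the positive control.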
A number is an active result; i = inactive; ? = inconclusive; nt = not tested or not shown; [ ] = remark or other dose. Unless noted, the call rests on the fitted dose curve; in most records, active means well fitted inhibition curve with a large enough effect; inconclusive means small, poorly fitted or top-dose-only effect, or another doubt; inactive means no such curve, though single readings can be large or run the other way.

SMILES | Vaccinia Venus | Pf growth 96h | HCV inhibitor | Pf growth 48h | Vaccinia mCherry | NS1 function inh
CCOC(=O)C1CCC(CNCc2ccc(Cl)cc2)CC1 (configuration not stated) | i | i | i | i | i | i
CCCc1c(C(=O)N/N=C(\C)c2ccccn2)nnn1-c1nonc1N | ? | nt | nt | nt | 0.89µM | nt
COc1ccccc1N1CCN(C(=O)c2sc3ncnc(N4CCN(c5ccccn5)CC4)c3c2C)CC1 | i | i | ? | 11.7µM | i | i
COc1ccccc1CCN1CCCC(CN(C)CC(C)(C)CO)C1 (configuration not stated) | i | 11.7µM | i | i | i | i
C=C1NN(Cc2ccc(OC)cc2)C(=O)N1c1ccccc1 | i | nt | nt | nt | i | nt
COc1ccc(-c2c(-c3cc(OC)cc(OC)c3)n(C)c3ccc(-c4ccc(S(N)(=O)=O)cc4)cc23)cc1 | i | ? | 10µM | 13µM | i | nt
CCC(CO)NCc1ccc(-c2ccccc2)cc1 (configuration not stated) | i | 3.7µM | ? | i | ? | i
COCC(=O)N1CCC(Oc2ccc(C(=O)NCc3cnc(C)cn3)cc2)CC1 | i | ? | i | i | i | i
CCOc1ccc2[nH]c(=O)c(CN(Cc3cccs3)C(CC)c3nnnn3C(C)(C)CC)cc2c1 (configuration not stated) | ? | nt | 10µM | 0.928µM | ? | i
COc1cc(OC)c(C(C)=O)c(O)c1C | i | nt | nt | nt | i | nt
CCCn1c(=O)c(C(=O)NCc2ccncc2)c(O)c2ccccc21 | i | nt | i | i | nt | i
COc1ccc(-c2cc(=O)c3cc(O)ccc3o2)cc1 | i | i | 5.6µM | i | i | i
CCCn1c2c(c(O)c(C(=O)NCc3ccccc3)c1=O)CCCC2 | i | ? | 5µM | i | i | i
O=C(COC(=O)C1COc2ccccc2O1)Nc1ccccc1OC(F)F (configuration not stated) | nt | nt | i | nt | nt | nt
COc1ccc(NS(=O)(=O)c2ccc(C)c(C(=O)N3CCN(Cc4cc(OC)ccc4OC)CC3)c2)cc1 | i | nt | ? | nt | i | nt
COC(=O)c1ccc(C)c(NC(=O)CCSc2ccc(Cl)cc2)c1 | i | i | ? | i | ? | ?
Cc1ccc([N+](=O)[O-])cc1NC(=O)CNC1CCCCC1 | i | i | i | 11.7µM | i | i
O=C1COc2ccc(C(=O)CSc3nnc(Cc4cccs4)n3-c3ccc(Cl)cc3)cc2N1 | nt | ? | i | i | nt | i
COC(=O)c1ccccc1NC(=O)Nc1cc(C(C)(C)C)on1 | i | i | ? | i | i | i
COc1ccc(CCNCc2c(OC)ccc3ccccc23)cc1OC | nt | i | 11µM | i[0.00184 µM] | nt | i
CCCC[C@@H](CNC)NC[C@H](NCCCCC1CCCCC1)C(C)C | ? | 1.7µM | i | ? | i | i
CCn1ccnc1CNC(=O)c1ccc(OC2CCN(C(=O)COC)CC2)cc1 | nt | 5.2µM | i | i | nt | i
COc1ccc(-c2cn[nH]c2-c2ccc(OCc3ccccc3F)cc2O)cc1OC | ? | ? | 11µM | ? | ? | i
N#CC1=C(N)NC(SCC(=O)Nc2ccccc2)=C(C#N)C12CCCC2 | i | i | i | 1.7µM | nt | i
c1ccc(-c2nnc(-c3ccccn3)nc2NC2CCCCC2)cc1 | ? | nt | 1.6µM | 0.93µM | 3.5µM | i
SMILES | Vaccinia Venus | Pf growth 96h | HCV inhibitor | Pf growth 48h | Vaccinia mCherry | NS1 function inh
COc1ccc(NC(=O)CN(C)C(=O)c2cccc3ccccc23)cc1 | i | i | i | ? | i | nt
Cc1ccc(-c2csc(NC(=O)C[n+]3cc(-c4ccc(C)cc4)n4c3CCC4)n2)cc1 | ? | i | 3.55µM | ? | ? | i
c1ccc(CNc2ncnc3c2oc2ccccc23)nc1 | nt | i | i | i | nt | i
CCOc1ccc(NC(=O)CSc2nnc(C)n2C2CC2)cc1S(=O)(=O)N1CCCC1 | i | ? | i | ? | i | nt
Cc1cccc(-n2c(O)c(/C=C/C=Nc3ccccc3)c(=O)[nH]c2=O)c1 | i | i | i | i | i | i
COc1ccc([N+](=O)[O-])c(OC)c1C(=O)NC(=O)Nc1c(C)cccc1C | nt | i | i | nt | nt | i
O=C(/C=C/c1cccc(F)c1)NCc1ccc2c(c1)OCO2 | i | i | i | i | i | i
CC1(C)CC(C)(c2ccc(O)cc2O)N(c2ccc3ccccc3c2)C(=S)N1 (configuration not stated) | ? | ? | 10µM | ? | nt | i
Cc1cccc2cc(-c3ccccc3)c(-c3ccccc3)c[n+]12 | i | 1.3µM | ? | 1.9µM | i | i
OC(CNC1CCCC1)COc1ccccc1Br (configuration not stated) | nt | i | i | i | nt | i
COc1cccc(CN2CCCN(S(=O)(=O)c3ccc(Br)cc3)CC2)c1 | i | i | ? | ? | i | i
CCCCCn1c(=O)c(C(=O)Nc2ccccc2N)c(O)c2ccccc21 | nt | i | ? | 4.15µM | nt | i
CCOc1ccc(NC(=O)NCCN2CCN(c3cccc(C)c3C)CC2)cc1 | i | i | ? | i | i | i
c1ccc(N2CCCCC2)c(Nc2nc3ccccc3n3cnnc23)c1 | i | i | 6.3µM | ? | ? | i
Cc1ccc(C)c(N2CCN(C(=O)CCCOc3cc(=O)n(C)c4ccccc34)CC2)c1 | nt | nt | 10µM | ? | nt | i
CCOc1ccc(OC(=O)NC(c2ccccc2)C(Cl)(Cl)Cl)cc1 (configuration not stated) | nt | ? | i | ? | nt | i
COc1ccc(CN2CCN(C(=O)Cc3ccccc3)CC2)cc1OC | i | nt | nt | nt | i | nt
O=C1CC(c2ccccc2)=NN1c1nc(-c2ccccc2)cs1 | i | i | i | i | i | nt
CC1CCN(CC(O)COCCOc2ccc(Br)cc2)CC1 (configuration not stated) | i | ? | ? | ? | i | i
COc1ccc(Cl)cc1C(=O)Nc1cccc2ncccc12 | nt | 0.23µM | ? | ? | nt | i
COc1ccc(NC(=O)NCCCN2CCN(c3ccccc3F)CC2)cc1 | i | i | i | i | i | i
COc1ccc(Br)cc1C(=O)Nc1ccc(O)cc1 | i | nt | 4µM | i | i | i
CCOc1ccccc1N(C)C(=O)c1ccc2c(=O)n3c(nc2c1)CCCCC3 | i | 1.5µM | i | ? | i | i
COC(=O)C1=C(c2c(C)noc2C)C[C@@H]2CC[C@H]1N2C(=O)N1CCC(O)(c2ccc(Cl)cc2)CC1 | i | ? | i | 6.6µM | i | nt
OC12CCCCC1C(c1ccccc1)NCC2 (configuration not stated) | i | i | i | i | i | i
SMILES | Vaccinia Venus | Pf growth 96h | HCV inhibitor | Pf growth 48h | Vaccinia mCherry | NS1 function inh
CN1CC(=O)NC1=NC(=O)C12CC3CC(CC(C3)C1)C2 | i | 12µM | i | ? | nt | i
N#CC1=C(N)NC(SCc2ccc(F)cc2)=C(C#N)C12CCCCC2 | ? | ? | ? | ? | nt | i
O=C(COc1ccc(Cl)cc1)Nc1ccc(N2CCN(C(=O)c3ccco3)CC2)cc1 | ? | 11.7µM | 10µM | ? | i | i
COc1ccc([C@]23Cc4cc(C#N)ccc4[C@H](O2)c2c(cc(C)n(Cc4ccccc4)c2=O)O3)cc1 | nt | i[5.75 µM] | nt | 1.9µM | nt | i
CC(C)c1ccc2c(c1)-c1ccccc1S(=O)(=O)N2CC(=O)N1CCCCC1 | i | nt | nt | nt | i | nt
CC(C)c1[nH]nc2c1C(c1cccs1)C(C#N)=C(N)O2 (configuration not stated) | nt | i | i | i | nt | i
Cn1c(N)c(C(=O)COC(=O)/C=C/c2cccc(Br)c2)c(=O)n(C)c1=O | nt | i | i | 13µM | nt | nt
COCCOC(=O)C1=C(C)NC(C)=C(C(=O)OCCOC)C1/C=C/c1ccccc1OC | i | 9.3µM | i | ? | i | i
